This note sets out measurements from publication PMC10726135, “HNF4α isoforms regulate the circadian balance between carbohydrate and lipid metabolism in the liver”.

In all, about 18,000 sequences were measured (“log2 normalized intensity”: median about 0.36, highest 2% from about 7.3 on). The entries come from a sample that favours the highest values as a whole.

The target in the test is T1, HNF4alpha8 (COS-7 nuclear extract) (Homo sapiens, UniProt P41235-5 1-452).
T1 sequence: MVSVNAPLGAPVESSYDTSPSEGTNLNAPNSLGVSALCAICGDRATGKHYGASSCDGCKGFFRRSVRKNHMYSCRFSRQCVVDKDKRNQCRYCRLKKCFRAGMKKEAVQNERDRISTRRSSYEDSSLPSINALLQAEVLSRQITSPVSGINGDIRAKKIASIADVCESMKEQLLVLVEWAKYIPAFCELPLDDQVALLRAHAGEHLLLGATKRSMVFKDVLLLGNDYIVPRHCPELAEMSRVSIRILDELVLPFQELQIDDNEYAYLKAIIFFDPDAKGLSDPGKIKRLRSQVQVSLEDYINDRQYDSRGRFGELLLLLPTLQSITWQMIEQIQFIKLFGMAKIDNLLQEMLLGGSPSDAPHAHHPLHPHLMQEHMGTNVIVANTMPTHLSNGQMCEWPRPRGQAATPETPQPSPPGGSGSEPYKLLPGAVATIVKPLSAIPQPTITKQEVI
As to the kind of experiment: protein-binding microarray; COS-7 nuclear extract on double-stranded Agilent 4x180k PBM; binding buffer, salt, pH and temperature not given in the material; high values mean tight binding. The settings on record: chain copies: 2; label: 3' end of strand 1 on the slide; dsDNA, one strand shown. In short, it runs like this:
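Nuclear extracts of COS-7 cells transiently transfected with a human HNF4α isoform were applied to a custom Agilent SurePrint G3 4x180k array bearing ~44,000 double-stranded ~60-nt test sequences, each in quadruplicate. The bound protein was imaged on an Agilent G2565CA scanner at 2-µm resolution. Binding signal is the normalized, background-corrected gProcessedSignal from Agilent software.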
Turning to “GAGGCTGAAGTGAAGTTACAAAGGTCACACGCCTAGGGAGATTAGAGTATCGGTCGA”, the binding signal is 6.46 log2 normalized intensity.

In the case of “GACAAAGGTCATTCATGTGCAGGTTGGAATGCCTAGGGAGATTAGAGTATCGGTCGA”, the binding signal came out at 3.11 log2 normalized intensity.

For “GCAGTTCCTGATCTTTGACCTGGAGCATGAGCCTAGGGAGATTAGAGTATCGGTCGA”, the binding signal came out at 5.34 log2 normalized intensity.

“GTTGACCTTTAGTCTCTAGCCCCGCCCAGAGCCTAGGGAGATTAGAGTATCGGTCGA”: the binding signal is 5.33 log2 normalized intensity.

As to “TTGCCCTTCTTGGATGCCCTTCCCTAACCCGCCTAGGGAGATTAGAGTATCGGTCGA”, the binding signal came out at 3.04 log2 normalized intensity.

On to “CTCCTGACCTTTGGACTTGATAGAGTTTAAGCCTAGGGAGATTAGAGTATCGGTCGA”, for which the binding signal was determined as 8.25 log2 normalized intensity.

Regarding “AGGTACTAAGAGATTTGAATATGTACATGGGCCTAGGGAGATTAGAGTATCGGTCGA”, the binding signal worked out at 0.942 log2 normalized intensity.

Turning to “GCCACATCCCCCACACCGAGATAGTAGAGAGCCTAGGGAGATTAGAGTATCGGTCGA”, the binding signal was 3.27 log2 normalized intensity.

As to “CAAGAATGCAAAGCCCTGGCTGACCTTTAGGCCTAGGGAGATTAGAGTATCGGTCGA”, the binding signal came to 5.88 log2 normalized intensity.

As to “CTTTGAAATGTCCTGAGTGATTGTAGTGTCGCCTAGGGAGATTAGAGTATCGGTCGA”, the binding signal amounted to 1.86 log2 normalized intensity.

On to “CAATAAGCAATACATTGAACTTTGAACACCGCCTAGGGAGATTAGAGTATCGGTCGA”, for which the binding signal was 7.99 log2 normalized intensity.

Regarding “TAAAATGGACTTTGTGGGCCAAAAGCAGCCGCCTAGGGAGATTAGAGTATCGGTCGA”, the binding signal came out at 2.65 log2 normalized intensity.

For “ACCTCTCTGATGCCATGATAAGCAGTGTGGGCCTAGGGAGATTAGAGTATCGGTCGA”, the binding signal was 0.716 log2 normalized intensity.

Consider “TGGACATTGGCCCTTTGACCTTTAATCAAGGCCTAGGGAGATTAGAGTATCGGTCGA”, for which the binding signal worked out at 7.21 log2 normalized intensity.

Turning to “GTGTCATTGTTATTTACGGTGGGCACCTCAGCCTAGGGAGATTAGAGTATCGGTCGA”, the binding signal turned out to be 0.235 log2 normalized intensity.

On to “CCTGTTTGACCTTCGAACCCTTGCCATTTAGCCTAGGGAGATTAGAGTATCGGTCGA”, for which the binding signal amounted to 7.81 log2 normalized intensity.

Take “CCTCTGAAAACTTTTACTGGGAAGAGATAAGCCTAGGGAGATTAGAGTATCGGTCGA”: the binding signal came out at -0.817 log2 normalized intensity.

Consider “GGGCTTTTGTCACATTCCAGACTTTGTACAGCCTAGGGAGATTAGAGTATCGGTCGA”, for which the binding signal turned out to be 5.85 log2 normalized intensity.

Take “GCAGAGGGACAACTGAGTTACGTAATGTGTGCCTAGGGAGATTAGAGTATCGGTCGA”: the binding signal was found to be 0.932 log2 normalized intensity.

With “ATTGTGAAACGTTTGAATTCTTGCCTATCCGCCTAGGGAGATTAGAGTATCGGTCGA”, the binding signal amounted to -0.841 log2 normalized intensity.

As for “CTTGGGGTCAAAGTACATCCCCTAAAACATGCCTAGGGAGATTAGAGTATCGGTCGA”, the binding signal stood at 6.61 log2 normalized intensity.

With “CTGATGAATAGAAAGAGGTCAATGTACTTAGCCTAGGGAGATTAGAGTATCGGTCGA”, the binding signal came out at 2.94 log2 normalized intensity.

Turning to “ACTGCCATTGATAATTCAGTTTCATTGCACGCCTAGGGAGATTAGAGTATCGGTCGA”, the binding signal came to -0.131 log2 normalized intensity.

With “GGATATTTGATCAAAGGTCAGCTCTCCTTTGCCTAGGGAGATTAGAGTATCGGTCGA”, the binding signal was 5.11 log2 normalized intensity.

“TCACCTGCTCATTGACCCTTAGGCCAAGGCGCCTAGGGAGATTAGAGTATCGGTCGA”: the binding signal turned out to be 3.1 log2 normalized intensity.

For the sequence “AGATTCTTTCTTCCTTTTGAAAAAGTGAGTGCCTAGGGAGATTAGAGTATCGGTCGA”, the binding signal came to 0.567 log2 normalized intensity.

Regarding “TGACTGGAGCAGAGCGATCAAAGGTCACAGGCCTAGGGAGATTAGAGTATCGGTCGA”, the binding signal came out at 7.44 log2 normalized intensity.

For “CTTGGACTTTAACCTTTAGATTACTAGGAAGCCTAGGGAGATTAGAGTATCGGTCGA”, the binding signal was 6.61 log2 normalized intensity.

Regarding “TTGTTTAGGTACAAAGTCCATTGGAAGCCAGCCTAGGGAGATTAGAGTATCGGTCGA”, the binding signal is 6.42 log2 normalized intensity.

In the case of “CAGAGAGAAGCCACTGCGACCTTTGCCCTCGCCTAGGGAGATTAGAGTATCGGTCGA”, the binding signal was determined as 10 log2 normalized intensity.

Regarding “TTTGACATCACCTAACTTGTGGCTGGGTGAGCCTAGGGAGATTAGAGTATCGGTCGA”, the binding signal came to 1.15 log2 normalized intensity.

Take “AGCATGTTTGGTGACCCGTGACCCTCAGGAGCCTAGGGAGATTAGAGTATCGGTCGA”: the binding signal was 3.82 log2 normalized intensity.

As to “GGCTTGATCCCTGAACTTTGCTCCCACCCTGCCTAGGGAGATTAGAGTATCGGTCGA”, the binding signal was 6.25 log2 normalized intensity.

“TAGGAGACTGTCTTAGGAAAGAACAGGTCAGCCTAGGGAGATTAGAGTATCGGTCGA”: the binding signal amounted to 0.841 log2 normalized intensity.

Take “CCAACAGGTGAAGACATGCTGGTGTGTGATGCCTAGGGAGATTAGAGTATCGGTCGA”: the binding signal stood at 0.875 log2 normalized intensity.

With “CAATCAGCCTTAGGTATGCCCCATGGTAAGGCCTAGGGAGATTAGAGTATCGGTCGA”, the binding signal was found to be 1.49 log2 normalized intensity.

As to “TATCTTTGGAGAATGCCTTTTGTGTAGGAGGCCTAGGGAGATTAGAGTATCGGTCGA”, the binding signal came out at 1.69 log2 normalized intensity.

Regarding “GGGGCGATGCTTCCAAAGTCCACAGTCCCCGCCTAGGGAGATTAGAGTATCGGTCGA”, the binding signal is 3.92 log2 normalized intensity.

Consider “TTACTGGACTTGATCCATTCTACCCCTGTGGCCTAGGGAGATTAGAGTATCGGTCGA”, for which the binding signal was 2.82 log2 normalized intensity.

Regarding “GAATTTTGGACAAGGTAACCCCCAACATTCGCCTAGGGAGATTAGAGTATCGGTCGA”, the binding signal is 3.79 log2 normalized intensity.

On to “TGTTTGCACTGAGGAATGGAAGGACCTTGGGCCTAGGGAGATTAGAGTATCGGTCGA”, for which the binding signal turned out to be 2.07 log2 normalized intensity.

As for “CACAGAGCAAAGGTCATGCATAGAAGTATGGCCTAGGGAGATTAGAGTATCGGTCGA”, the binding signal was determined as 4.43 log2 normalized intensity.

Turning to “CTAGTGTACAGGTGACCTTTGGAATGAACCGCCTAGGGAGATTAGAGTATCGGTCGA”, the binding signal was 7.75 log2 normalized intensity.
